According to PubChem BioAssay (Tox21):
Where “and” joins values, the source holds several entries; their conditions need not be identical. Equal values may be shown once. Records with an inconclusive call do not appear. A call without a number means that no potency is given here. Calls of active or inactive are those of the source. Calls come from the whole dose curve; as a rule, active = well fitted inhibition curve with a large enough effect in the signal ratio in the repeat runs (not every such curve was filed as active); inconclusive = weak or mixed curves; inactive = flat fitted curve, though single readings scatter; the % refers to the signal ratio.

target: Progesterone receptor (Homo sapiens) (UniProt P06401); assay: qHTS assay to identify small molecule antagonists of the progesterone receptor (PR) signaling pathway (AID 1346795); conditions: PR-UAS-bla HEK293T, beta-lactamase FRET ratio, 16 h; series mostly up to 92.4 µM; activity change, negative = inhibition: at the top concentration
Sequence (P06401 whole entry, looked up): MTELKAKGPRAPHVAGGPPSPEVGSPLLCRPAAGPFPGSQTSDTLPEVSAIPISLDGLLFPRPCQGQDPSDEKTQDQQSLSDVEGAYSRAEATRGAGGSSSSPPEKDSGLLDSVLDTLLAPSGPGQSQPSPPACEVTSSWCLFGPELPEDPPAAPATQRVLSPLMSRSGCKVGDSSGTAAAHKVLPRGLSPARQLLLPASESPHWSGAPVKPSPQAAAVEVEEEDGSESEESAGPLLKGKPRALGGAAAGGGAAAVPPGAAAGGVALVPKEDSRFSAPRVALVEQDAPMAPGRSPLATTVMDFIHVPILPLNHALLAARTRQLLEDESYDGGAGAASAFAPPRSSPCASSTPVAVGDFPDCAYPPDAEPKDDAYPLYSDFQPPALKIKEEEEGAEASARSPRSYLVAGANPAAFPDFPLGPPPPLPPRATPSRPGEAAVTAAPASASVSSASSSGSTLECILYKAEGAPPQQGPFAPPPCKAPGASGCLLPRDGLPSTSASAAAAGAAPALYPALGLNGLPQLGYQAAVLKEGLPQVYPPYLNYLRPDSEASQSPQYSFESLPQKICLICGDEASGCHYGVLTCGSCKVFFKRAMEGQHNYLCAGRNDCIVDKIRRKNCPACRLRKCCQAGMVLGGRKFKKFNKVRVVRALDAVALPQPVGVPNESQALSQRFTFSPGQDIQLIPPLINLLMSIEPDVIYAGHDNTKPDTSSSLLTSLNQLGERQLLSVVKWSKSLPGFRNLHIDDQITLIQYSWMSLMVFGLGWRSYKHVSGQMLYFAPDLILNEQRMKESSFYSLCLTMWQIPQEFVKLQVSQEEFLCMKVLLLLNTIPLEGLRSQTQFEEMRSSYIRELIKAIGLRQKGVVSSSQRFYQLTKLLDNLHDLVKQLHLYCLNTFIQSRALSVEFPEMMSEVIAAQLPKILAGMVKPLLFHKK
From the text: National Center for Advancing Translational Sciences [NCATS]
NIH Chemical Genomics Center [NCGC]
U.S. Environmental Protection Agency [EPA]
National Institutes of Environmental Health Sciences [NIEHS]
National Toxicology Program [NTP]
U.S. Food and Drug Administration [FDA]
Progesterone receptor (PR), a nuclear hormone receptor, plays an important role in development, metabolic homeostasis and reproduction. […] Endocrine disrupting chemicals (EDCs) and their interactions with steroid hormone receptors like PR causes disruption of normal endocrine function. To identify the compounds that inhibit PR signaling, a PR-UAS-bla GripTite cell line i.e. PR-UAS-bla HEK293T (Invitrogen, Carlsbad, CA, USA) containing a beta-lactamase reporter gene under the control of an Upstream Activator Sequence (UAS) was used to screen Tox21 10K compound library.
Tox21 Assay Protocol Summary:
PR-UAS-bla HEK293T cells were dispensed at 3,000 cells/4 uL of assay medium containing 2% charcoal stripped FBS per well into black wall/clear-bottom 1536-well plates using a Multidrop Combi (ThermoFisher Scientific, Waltham, MA) dispenser. After the assay plates were incubated at a 37C and 5% CO2 for 6 hr, 23 nL of compounds dissolved in DMSO, positive controls or DMSO only was transferred to the assay plate by a Pintool station (Kalypsys, San Diego, CA), followed by addition of 1 uL (1nM as final concentration) of Promegestone (R5020) in assay medium using a BioRAPTR FRD (Flying Reagent Dispenser, Aurora Discovery, San Diego, CA). The plates were incubated at 37C and 5% CO2 for 16 hr. Then 1 uL of LiveBLAzer B/G FRET substrate was added using a FRD. After the plates were incubated at room temperature for 2 hours, fluorescence intensity was measured by an Envision plate reader (PerkinElmer, Shelton, CT).
Potency is the fitted concentration of half-maximal effect.

| Compound | activity change, negative = inhibition | Potency |
| --- | --- | --- |
| CCCCCC(C)=O | 12% (inactive) |  |
| Cc1nnc(NS(=O)(=O)c2ccc(N)cc2)s1 |  | inactive |
| Cc1cc(C)cc(O)c1 |  | inactive |
| C[Si](C)(C)N[Si](C)(C)C |  | inactive |
| COc1ccc(N)c(OC)c1 |  | inactive |
| OC[C@H]1O[C@@H](Oc2ccc(O)cc2)[C@H](O)[C@@H](O)[C@@H]1O |  | inactive |
| O=C(O)Cc1c[nH]c2ccccc12 |  | inactive |
| CC/C=C(\C(=O)N[C@@H]1C(=O)N2C(C(=O)OCOC(=O)C(C)(C)C)=C(COC(N)=O)CS[C@H]12)c1csc(N)n1 |  | inactive |
| CO[Si](CCCNCCN)(OC)OC |  | inactive |
| CN=C(NC#N)NCCSCc1nc[nH]c1C |  | inactive |
| NC(=O)c1ncn([C@@H]2O[C@H](CO)[C@@H](O)[C@H]2O)n1 | -12.6% [at 42.5 µM] (inactive) |  |
| OCC(CO)(CO)CO |  | inactive |
| C=C(CC(=O)O)C(=O)O |  | inactive |
| CCCOCC(C)O (stereo not given) |  | inactive |
| CC(CN1c2ccccc2Sc2ccccc21)N(C)C (stereo not given) |  | 61.8 µM (active) and 30.6 µM (active) |
| C=CC(=O)NCOCCCC |  | inactive |
| NCCNCCNCCN |  | inactive |
| O=C1OC(=O)c2c(Cl)c(Cl)c(Cl)c(Cl)c21 | -7.69% (inactive) |  |
| CCN(CC)CCNC(=O)c1ccc(N)cc1 |  | inactive |
| CC(=O)OCc1ccc2c(c1)OCO2 |  | inactive |

| Compound | activity change, negative = inhibition | Potency |
| --- | --- | --- |
| CCc1cccc(O)c1 |  | inactive |
| c1cnc2c(c1)ccc1cccnc12 |  | 309 nM (active) and 306 nM (active) |
| Nc1cccc(N)n1 |  | inactive |
| NC(N)=S |  | inactive |
| CC(C)(CO)CO |  | inactive |
| C[n+]1ccn(CCO)c1 |  | inactive |
| Clc1cccc(Cl)c1NC1=NCCN1 |  | inactive |
| CCCCCCCCO |  | inactive |
| CC(=O)OC/C=C(\C)CCC=C(C)C |  | inactive |
| CC1=CC(=O)CC(C)(C)C1 | 12.1% (inactive) |  |
| O=C1O[C@H]([C@H](O)CO)C(O)=C1O |  | inactive |
| Cc1ncc(CO)c(CO)c1O |  | inactive |
| CCc1cccc(CC)c1N |  | inactive |
| CC(C=O)Cc1ccc(C(C)(C)C)cc1 (stereo not given) |  | inactive |
| OC1CCCCC1 |  | inactive |
| CCCCCCCCCCCC(=O)N(C)CC(=O)O |  | inactive |
| COC(=O)/C=C\C(=O)OC |  | inactive |
| O=[N+]([O-])c1cc(C(F)(F)F)ccc1Cl |  | inactive |
| CC(=O)OC(C)(C)C1CC=C(C)CC1 (stereo not given) |  | inactive |
| Cc1cc(C)c(O)c(C)c1 |  | inactive |
